Measurements as given in paper PMC5540273 (PLoS ONE, 2017).

The molecules below were run on T1, FAK. Settings: concentration: 1 μM, replicates: in singlicate; n = 1.
T1 construct: gene PTK2
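Note: KINOMEscan kinase panel screen.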

Row | SMILES | %Inh [%]
1 | CN1CCN(Cc2cccc(-c3ccc4c(Nc5ccc(Oc6ccccc6)cc5)ccnc4c3)c2)CC1 [GW578342] | 0
2 | Nc1ncc(-c2ccc3nccc(-c4ccncc4)c3c2)cc1S(=O)(=O)N1CCOCC1 [GSK1627798] | 2
3 | CN(C)S(=O)(=O)c1cc(-c2ccc3nccc(-c4cccc(S(N)(=O)=O)c4)c3c2)cnc1N [GSK1669921] | 0
4 | CCn1c(-c2nonc2N)nc2c(C#CC(C)(C)O)ncc(OCCCCN)c21.O=C(O)C(F)(F)F.O=C(O)C(F)(F)F [GSK507274] | 0
5 | Cc1ccc(C)c(NC(=O)NC2CCN(c3ccnc(Nc4ccc(F)cc4)n3)C2)c1 (stereo not drawn) [GSK1379720] | 0

These molecules were tested on FER. Settings: concentration: 1 μM, replicates: in singlicate; n = 1.

Row | SMILES | %Inh [%]
6 | Cn1cc(-c2[nH]c3cc(NC(=O)[C@H](N)C4CCCCC4)cc4c3c2C=NNC4=O)cn1 | 13
7 | O=C(Nc1ccccc1F)NC1CCN(c2ccnc(Nc3ccc(F)cc3)n2)CC1 [GSK1379800] | 15
8 | Cc1ccc(F)c(C(=O)Nc2cccc(-c3nn4ccccc4c3-c3ccnc(Nc4cccc(F)c4)n3)c2)c1F [GSK361061] | 40
9 | O=C(O)C(F)(F)F.O=C(O)C(F)(F)F.O=c1[nH]ccc2nc(N[C@@H]3CCCNC3)nc(Nc3ccc(S(=O)(=O)N4CCOCC4)cc3)c12 [GSK2177277] | 95.4
10 | CN1CCN(CCCNc2nccc(-c3c(-c4ccc(F)cc4)nn4cc(C(F)(F)F)ccc34)n2)CC1 [GW621581] | 0
11 | CSc1cccc2c(-c3ccncn3)c(-c3ccc(F)cc3)nn12 [GW514786] | 17
12 | O=C(Nc1cccc(-c2nn3ccccc3c2-c2ccnc(Nc3cccc(C(F)(F)F)c3)n2)c1)c1c(F)cccc1F [GSK292658] | 3
13 | COc1ccc(Nc2nccc(N3CCC(NC(=O)Nc4cccc(OC)c4)C3)n2)cc1 (stereo not drawn) [GSK1379742] | 26
14 | Cc1cccc(NC(=O)Nc2ccc(Oc3ncnc4ccn(C)c34)cc2)c1 | 0
15 | O=C(NC1CCN(c2ccnc(Nc3ccc(F)cc3)n2)C1)c1cc2ccccc2s1 (stereo not drawn) [GSK1379716] | 44
16 | O=c1[nH]cc(-c2ccc(N3CCOCC3)cc2)c2sc(-c3cn[nH]c3)cc12 [GSK2276055] | 0
17 | Nc1ncc(-c2cccnc2)c2scc(-c3ccc4c(c3)CCN4C(=O)Cc3ccccc3)c12 [GSK683281] | 33
18 | O=C(Nc1cccc(Oc2ccc3nc(NC(=O)C4CC4)cn3n2)c1)c1ccccc1C(F)(F)F | 0
19 | Cl.Cl.NCC(NCc1ccc(-c2ccnc3[nH]ccc23)s1)c1ccccc1 (stereo not drawn) [GSK1321565] | 46
20 | COc1ccc(CNC(=O)NC2CCN(c3ccnc(Nc4ccc(F)cc4)n3)CC2)cc1 [GSK1379788] | 17
21 | CCn1c(-c2nonc2N)nc2c(C#CC(C)(C)O)nc(OC[C@H](N)c3ccccc3)cc21 [GSK943949] | 0
22 | CN(c1ccc(NC(=O)Nc2cc(C(F)(F)F)ccc2F)cc1)c1ccnc(Nc2ccc(S(N)(=O)=O)cc2)n1 [GW809893] | 84
23 | O=C(Nc1n[nH]c2nc(-c3ccc(O)cc3)ccc12)C1CC1 [SB-710363] | 0
24 | O=C(Nc1cccc(-c2nn3ccccc3c2-c2ccnc(Nc3cccc(F)c3)n2)c1)c1c(F)ccc(F)c1Cl [GSK357952] | 45

Row | SMILES | %Inh [%]
25 | Nc1ncnc2c1nc(-c1ccccc1)n2-c1ccccc1 [SKF-97293] | 8
26 | Cc1cccc(Nc2nc(N[C@H]3CCNC3)ncc2C(N)=O)c1.Cl [GSK2197149] | 69
27 | COc1cccc(C2=C(Nc3ccc(Cl)c(C(=O)O)c3)C(=O)NC2=O)c1 [SB-390769] | 7
28 | COc1cc(Nc2nccc(-c3c(-c4cccc(NC(=O)c5c(F)cccc5F)c4)nn4ccccc34)n2)cc(OC)c1OC [GSK323521] | 14
29 | CC(=O)Nc1nc2cnc(Nc3cc(NC(=O)c4cccc(C5(C#N)CC5)c4Cl)ccc3C)nc2s1 | 0
30 | c1ccc(Oc2ccc(Nc3ccnc4cc(-c5ccc(CNCCN6CCOCC6)o5)ccc34)cc2)nc1 [GW567145] | 0
31 | CNC(=O)c1ccccc1Nc1nc(Nc2ccc(N3CCOCC3)cc2)ncc1Cl.Cl [GSK1576028] | 97.7
32 | Cl.Cl.NCC(NC(=O)c1cc(-c2ccccc2)c(-c2ccnc3[nH]ccc23)s1)c1ccccc1 (stereo not drawn) [GSK1321561] | 36
33 | Fc1ccc(-c2ncn(C3CCNCC3)c2-c2ccnc(Oc3ccc(-c4ccccc4)cc3)n2)cc1 [SB-245391] | 0
34 | Cn1cc(-c2ccc3c(c2)CCN3C(=O)Cc2cccc(F)c2)c2c(N)ncnc21 [GSK2603358] | 35
35 | COc1cc(Nc2nccc(N3CCC(NC(=O)c4cc5ccccc5s4)C3)n2)cc(OC)c1OC (stereo not drawn) [GSK1379760] | 34
36 | CC(=O)N1CCN(c2ccc(Nc3nccc(-c4sc(C(C)C)nc4-c4cccc(NS(=O)(=O)c5cccc(Cl)c5)c4)n3)cn2)CC1 [GSK1660437] | 35
37 | COc1cc(Nc2ncc3c(C)nc(-c4cc5ccccc5[nH]4)n3n2)cc(OC)c1OC [GW869516] | 0
38 | CN1CCN(Cc2cccc(-c3ccc4c(Nc5ccc(Oc6ccccc6)cc5)ccnc4c3)c2)CC1 [GW578342] | 4
39 | Nc1ncc(-c2ccc3nccc(-c4ccncc4)c3c2)cc1S(=O)(=O)N1CCOCC1 [GSK1627798] | 11
40 | CN(C)S(=O)(=O)c1cc(-c2ccc3nccc(-c4cccc(S(N)(=O)=O)c4)c3c2)cnc1N [GSK1669921] | 5
41 | CCn1c(-c2nonc2N)nc2c(C#CC(C)(C)O)ncc(OCCCCN)c21.O=C(O)C(F)(F)F.O=C(O)C(F)(F)F [GSK507274] | 0
42 | Cc1ccc(C)c(NC(=O)NC2CCN(c3ccnc(Nc4ccc(F)cc4)n3)C2)c1 (stereo not drawn) [GSK1379720] | 2
